VP16 counter = inhibits Gal4-VP16 luciferase reporter, ROR gamma counter-screen. Potency, µM (doses to about 53.6 µM), inactives show top-dose activity, negative = inhibition, most hits filed as inhibitors. Drosophila S2 Gal4-VP16 UAS-luciferase, luminescence, 20 h. hit rate 3.5% among 310,000. AID 2546;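 note: Gal4-VP16 expression switched on by copper sulfate through the metallothionein promoter; nearly all actives have a fitted effect of over 50% in size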
RORg inh = inhibitors of mouse ROR gamma transcriptional activity; P51450; Potency, µM (top dose mostly 53.6 µM), without a hit: at the highest dose activity change, negative = inhibition, hits mostly inhibitors; hit rate 5.4% among 310,000; AID 2551; Drosophila S2 Gal4-RORgamma UAS-luciferase reporter, 20 h; note: nearly all actives have a fitted effect of over 60% in size
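Luciferase reporter read in Schneider cells carrying Gal4-RORγ (mouse) and UAS-Photinus luciferase; cells given compound 1 h before 700 uM copper sulfate induction, then incubated 20 h at ambient temperature.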
PLK1 PBD inh = inhibitors of human PLK1 polo-box domain binding | P53350 | Plk1 PBD binding of FITC phosphopeptide, fluorescence polarization | Potency, µM, for the others: max response, negative = inhibition, usual class: inhibitors | hit rate 2.8% among 360,000 | AID 720504; note: series mostly up to about 57 µM; nearly all actives have a fitted effect of over 65% in size
Target sequence (P53350 whole entry, looked up, the tested form may be a part): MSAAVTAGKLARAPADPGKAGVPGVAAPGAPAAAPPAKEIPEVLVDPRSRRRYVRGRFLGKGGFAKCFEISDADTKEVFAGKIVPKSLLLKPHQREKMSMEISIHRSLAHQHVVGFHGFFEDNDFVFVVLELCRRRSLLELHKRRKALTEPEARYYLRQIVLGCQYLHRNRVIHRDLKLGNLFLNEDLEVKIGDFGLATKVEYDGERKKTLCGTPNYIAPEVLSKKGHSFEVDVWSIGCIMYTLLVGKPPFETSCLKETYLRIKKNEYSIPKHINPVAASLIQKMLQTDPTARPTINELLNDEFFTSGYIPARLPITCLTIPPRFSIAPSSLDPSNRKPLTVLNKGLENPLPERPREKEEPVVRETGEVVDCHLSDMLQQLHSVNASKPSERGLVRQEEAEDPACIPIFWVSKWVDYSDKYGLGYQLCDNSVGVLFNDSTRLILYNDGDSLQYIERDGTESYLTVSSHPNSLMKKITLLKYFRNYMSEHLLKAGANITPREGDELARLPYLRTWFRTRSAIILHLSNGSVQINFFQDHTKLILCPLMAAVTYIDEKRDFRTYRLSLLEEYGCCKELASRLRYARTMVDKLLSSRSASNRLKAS
Sfp PPTase inh = Sfp phosphopantetheinyl transferase inhibition | Q9F4F7 | Biochemical Sfp PPTase activity, qHTS | Potency, µM, inactives show largest response in the series, negative = inhibition, most hits filed as inhibitors | hit rate 3.5% among 310,000 | AID 1490;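 note: the enzyme is Sfp with the accession as filed and its product quenches rhodamine fluorescence; 0% = enzyme reaction without inhibitor and -100% = no enzyme wells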
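Fluorescence-quenching assay: 15 nM Sfp-PPTase preincubated 15 min at room temperature with compound, then 5 uM rhodamine-CoA and 12.5 uM BHQ-2-labelled YbbR peptide added. Fluorescence (ex 525/em 598 nm) read at start and after 30 min; difference gives rate.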
ALDH1A1 inh = ALDH1A1 (human) enzyme inhibition. Purified ALDH1A1, NADH fluorescence, propionaldehyde substrate. P00352. Potency, µM (series often up to 75.3 µM), inactives show at the highest dose activity, negative = inhibition, actives largely listed as inhibitors. hit rate 7.3% among 220,000; active = well fitted inhibition curve with a large enough effect, not every such curve was filed as active; inconclusive = small, poorly fitted or top-dose-only effect, or another doubt; inactive = no such curve, though single readings can be large or run the other way;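 note: plate controls were no enzyme wells and a reference inhibitor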
An asterisk follows results filed as active; ? = inconclusive; nt = no result shown; [ ] = remark or other dose. The list is not random: actives were taken first. Their share in the collection is about 12%. Unless noted, calls come from the whole dose curve; as a rule, active = well fitted curve in the direction sought with a large enough effect; inconclusive = small, poorly fitted or top-dose-only effect, or another doubt; inactive = no such curve, though single readings can be large; an effect the other way counts as inactive or inconclusive. Unless noted, % is set by controls: 0 for no effect and ±100 for the full control effect; potency is the fitted concentration of half-maximal effect.

SMILES	VP16 counter	RORg inh	PLK1 PBD inh	Sfp PPTase inh	ALDH1A1 inh
N#CC(O)c1ccccc1 (stereo not drawn)	-6.0%	17.5%	nt	nt	0.2%
Cc1cc(S(=O)(=O)NC(C)C)ccc1OCC(=O)N1CCN(Cc2ccc3c(c2)OCO3)CC1	7.94µM*	-29.0%	-16.3%	-12.8%	19.3%
FC(F)OC(F)(F)C(F)Cl (stereo not drawn)	6.4%	-1.6%	nt	11.3%	nt
Cc1ccc(-n2c(O)c(/C=N/NC(=O)c3ccncc3)c(=O)[nH]c2=O)cc1	4.3%	40.1%	1.9%	-1.0%	?
O=C1NC(=O)N(c2ccccc2)C(=O)/C1=C/c1ccc2c(c1)Cc1ccccc1-2	-29.2%	-19.9%	nt	50.1µM*	?
Clc1c(Cl)c(Cl)c(Cl)c(Cl)c1Cl	0.6%	5.3%	nt	9.8%	nt
O=C(N=Nc1c(O)[nH]c(=O)[nH]c1=O)C1COc2cc3ccccc3cc2O1 (stereo not drawn)	-3.6%	15.7%	?	56.2µM*	?
Cc1cnn(-c2cc(Oc3ccccc3)ncn2)c1	0.6%	-30.5%	-7.7%	-16.1%	22.4µM*
Cc1ccccc1CN1CCN(c2ccc(Cl)cc2)CC1	5.1%	2.8%	3.3%	50.1µM*	-15.2%
CC(=O)CC(c1ccc(O)cc1)c1c(O)c2ccccc2oc1=O (stereo not drawn)	3.5%	0.0%	nt	20.0%	nt
CC(C)CN(CC(C)C)c1ccc(C=C2C(=O)NC(=S)NC2=O)cc1[N+](=O)[O-]	-7.9%	10.6%	2.67µM*	20µM*	11.2µM*
COc1ccc(C(=O)C2CCCN(CCc3ccccc3)C2)cc1OC (stereo not drawn)	nt	nt	1.1%	nt	nt
C/C=C1/CN2CC[C@]34C(=C(C=O)[C@@H]1C[C@H]23)Nc1c(O)cccc14	2.8%	30.3%	nt	-14.2%	1.5%
c1ccc2c(c1)Sc1ccccc1N2C[C@H]1CN2CCC1CC2	nt	nt	nt	nt	11.8%[13.5 µM]
CC1OC(O[C@H]2C[C@@H](O)[C@]3(CO)[C@@H]4C(CC[C@]3(O)C2)[C@@]2(O)CC[C@H](C3=CC(=O)OC3)[C@@]2(C)C[C@H]4O)C(O)C(O)C1O (stereo partly drawn)	0.9%	18.4%[10 µM]	nt	11.9%	0.0%
CCN(CC)c1ccc(CN(C)CCc2ccc(OC)c(OC)c2)cc1	-0.5%	10.6%	-5.3%	-7.2%	12.6µM*
N#CC(C#N)=NNc1ccc(S(N)(=O)=O)cc1	-7.6%	6.6%	23.8µM*	4.0%	nt
COc1cccc2c1C(=O)c1c(O)c3c(c(O)c1C2=O)C[C@](O)(/C(C)=N\O)C[C@@H]3O[C@H]1C[C@H](N)[C@@H](O)[C@H](C)O1	nt	nt	nt	nt	-7.8%[13.5 µM]
CN1C(=O)C(=Cc2cn(CC#N)c3ccccc23)C(=O)N(C)C1=O	-8.0%	22.2%	1.19µM*	-8.0%	nt
CN1[C@H]2CC(=O)C[C@@H]1[C@@H](O)C2	-2.6%[17 µM]	23.3%[16.9 µM]	nt	?	2.0%[20.9 µM]
Cc1ccc(Cl)cc1N1CCN(CCN)CC1	2.5%	?	-2.8%	11.2%	28.2µM*
CCCOc1ccccc1OCC(=O)N1CCN(CC(=O)N2CCOCC2)CC1	nt	nt	-16.9%	nt	nt
CCn1c(O)c(/C=N/NC(=O)c2ccncc2)c(=O)n(CC)c1=S	-19.4%	-4.5%	-4.4%	79.4µM*	?
O=C(O)CC1OCC=C2CN3CCC45c6ccccc6NC4C1C2CC35 (stereo not drawn)	-1.7%	-12.6%	-4.8%	13.8%	nt
CN1C(=O)C(=Cc2cn(CC(=O)N3CCCC3)c3ccccc23)C(=O)N(C)C1=O	12.6%	1.7%	26.7µM*	7.3%	nt
SMILES	VP16 counter	RORg inh	PLK1 PBD inh	Sfp PPTase inh	ALDH1A1 inh
O=C1NC(=S)NC(=O)C1C1CCCCC1	3.3%	25.0%	-26.0%	79.4µM*	nt
CCOP(=O)(OCC)c1nc(-c2ccc(F)cc2)oc1NCc1ccccc1	0.0%	22.8%	-16.2%	5.5%	?
C#CCN1CC(=O)N(COC(=O)[C@@H]2[C@@H](C=C(C)C)C2(C)C)C1=O	1.2%	9.1%[10 µM]	nt	11.9%	nt
O=c1[nH]c(O)c(N=Nc2ccc(SC(F)F)cc2)c(=O)[nH]1	-14.4%	-24.2%	-21.8%	21.4%	10.4%
CO/C1=C\C(C)=C\[C@@H](C)[C@@H](O)[C@H](C)C/C(C)=C/C=C/[C@H](OC)[C@H]([C@@H](C)[C@@H](O)[C@H](C)[C@H]2C[C@@H](O)[C@H](C)[C@@H](C(C)C)O2)OC1=O	nt	nt	nt	-17.7%	-2.5%
CCC1(c2ccccc2)C(=O)NC(=S)NC1=O	nt	nt	3.1%	nt	nt
C#C[C@@]1(O)CC[C@@H]2[C@@H]3CCC4=CC(=O)CC[C@@]4(C)[C@H]3CC[C@]21C	-3.9%[17 µM]	-10.6%[16.9 µM]	nt	-3.3%	-4.1%[20.9 µM]
O=C(COc1ccc(Br)cc1)N1CCN(C2CCCC2)CC1	-0.6%	22.5%	-2.5%	-2.9%	6.7%
O=C(/C=C/c1ccc2c(c1)OCO2)c1c(O)n(CCC2=CCCCC2)c(=O)[nH]c1=O	-21.6%	-4.8%	?	-2.7%	31.6µM*
COc1cc(C=C2C(=O)NC(=O)NC2=O)ccc1OS(=O)(=O)c1ccccc1[N+](=O)[O-]	-11.8%	4.3%	2.67µM*	50.1µM*	nt

From PubChem BioAssay
